Where “and” joins values, the source holds several entries; their conditions need not be identical. Equal entries are not always repeated. Inconclusive results are not listed. Calls of active or inactive are those of the source. The call rests on the fitted dose curve; in most records, active means well fitted inhibition curve with a large enough effect in the signal ratio, with a control signal flat (not every such curve was filed as active); inconclusive means small, poorly fitted or top-dose-only effect, or effect the other way, or a change in a side signal; inactive means flat fitted curve, though single readings scatter; the % refers to the signal ratio.
Molecular target: Thyroid hormone receptor beta (Homo sapiens) (UniProt P10828)
Sequence (P10828 whole entry, looked up): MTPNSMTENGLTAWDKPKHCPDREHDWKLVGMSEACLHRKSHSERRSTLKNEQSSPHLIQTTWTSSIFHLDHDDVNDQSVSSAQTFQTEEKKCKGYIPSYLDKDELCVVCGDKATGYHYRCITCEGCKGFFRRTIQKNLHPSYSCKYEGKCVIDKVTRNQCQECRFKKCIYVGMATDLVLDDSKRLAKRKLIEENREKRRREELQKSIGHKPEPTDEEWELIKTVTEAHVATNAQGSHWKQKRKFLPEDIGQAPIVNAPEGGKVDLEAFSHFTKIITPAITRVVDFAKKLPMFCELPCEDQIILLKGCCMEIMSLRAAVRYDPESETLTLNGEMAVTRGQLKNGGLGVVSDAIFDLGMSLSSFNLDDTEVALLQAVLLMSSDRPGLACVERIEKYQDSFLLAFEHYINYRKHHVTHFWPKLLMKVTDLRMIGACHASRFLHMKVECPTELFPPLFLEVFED
Test: qHTS assay for small molecule antagonists of thyroid hormone receptor beta signaling (AID 588547);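 further: cells stimulated with 0.4 nM T3 agonist during compound exposure; series mostly up to about 77 µM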
Settings: TR-UAS-bla HEK293, beta-lactamase ratio, antagonist mode, 18 h
Text: NIH Chemical Genomics Center [NCGC] U.S. Environmental Protection Agency [EPA] National Institutes of Environmental Health Sciences [NIEHS] National Toxicology Program [NTP] NCGC Assay Overview Thyroid hormone receptor (TR) belongs to nuclear hormone receptor superfamily. There are two subtypes for TR: TR-alpha and TR-beta. TR-beta plays a major role in regulating plasma cholesterol levels and it mediates the biological activities of thyroid hormone. Screening environmental chemicals on TR-beta signaling will provide important information for the mechanism of compound action.
NCGC Assay Protocol Summary Using a beta-lactamase reporter-gene under control of the TR response element, a cell-based assay [GeneBLAzer TR-UAS-bla-GripTite assay developed by Invitrogen] was used to measure TR-beta signaling in antagonist mode. TR-UAS-bla-GripTite HEK 293 cells were used with assay medium containing 2% charcoal/dextran FBS, 0.1 mM NEAA and 1 mM sodium pyruvate. The assay was performed in clear bottom black Greiner 1536-well plates. Library compounds were measured for their ability to inhibit the reporter gene activity. Compounds were screened in a titration series in 1536-well format. The fluorescence intensity (405 nm excitation, 460/530 nm emission) was measured using an EnVision plate reader. […] Concentration-response titration points for each compound were fitted to the Hill equation yielding concentrations of half-maximal inhibition (IC50) and maximal response (efficacy) values. qHTS protocol for TR-beta beta-lactamase assay in antagonist mode [Step] [Parameter] [Value] [Description] 1. Reagent; 5 uL; 2500 cells/well 2. Incubation; 37 C for 4 hrs 3. Compounds; 23 nL; 0.59 nM to 92 uM 4. Controls (DMSO); 23 nL 5. Agonist (Stimulator); 1uL; T3 at 0.4nM (final) concentrations 6. Incubation; 37 C for 18 hrs 7. Detection reagent; 1 uL of CCF4-dye 8. Incubation; RT for 2 hrs 9. Detection; Fluorescence; Envision plate reader
On the % scale 0 is the no-effect control and ±100 the full control effect.

| SMILES | activity change % (negative = inhibition) |
| --- | --- |
| CNC(=O)c1ccccc1 | -4.06% (inactive) |
| CCCCCCCCCCCCC1CO1 (stereo not given) | -0.964% (inactive) |
| O=C1OC(=O)c2cc([N+](=O)[O-])ccc21 | 7.82% (inactive) |
| CC(C)(C)OC=O | -8.86% (inactive) |
| CCN(C(=O)N(CC)c1ccccc1)c1ccccc1 | 1.82% (inactive) |
| O=C1OC(=O)c2c(Br)c(Br)c(Br)c(Br)c21 | 7.07% (inactive) and -6.85% (inactive) |
| Cc1ccc2c(c1[N+](=O)[O-])C(=O)c1ccccc1C2=O | -11.5% (inactive) |
| CC(C)(C)OCC1CO1 (stereo not given) | 13.4% (inactive) |
| Cc1ccc(C)c([N+](=O)[O-])c1 | 0.688% (inactive) |
| Cc1ccc(Br)cc1 | -9.28% (inactive) |
| CC(O)COC(C)(C)C (stereo not given) | -13.8% (inactive) |
| CCCCCCCCCCCCOCC1CO1 (stereo not given) | -4.18% (inactive) |
| C=C(C)C(=O)OCCCCCCCCCC | 12.3% (inactive) |
| CN(C)CCCCl | 10.5% (inactive) |
| CCCCCO | 2.41% (inactive) |
| O=Cc1ccc(CO)o1 | 7.62% (inactive) |
| Nc1cc([N+](=O)[O-])ccc1C(=O)O | 7.18% (inactive) and -9.31% (inactive) |
| O=[N+]([O-])c1ccc2nc[nH]c2c1 | 5.36% (inactive) |
| OC/C(Br)=C(\Br)CO | -11.8% (inactive) |
| CCCCCNCCCCC | -1.69% (inactive) and -17.1% (inactive) |

| SMILES | activity change % (negative = inhibition) |
| --- | --- |
| CCCCC=O | -3.59% (inactive) |
| CO[Si](CCCNCCC[Si](OC)(OC)OC)(OC)OC | -0.795% (inactive) |
| O=C(O)c1ccccc1[N+](=O)[O-] | 6.51% (inactive) |
| CC(=O)c1cc(C)oc1C | -4.91% (inactive) |
| N#Cc1ccccc1 | 1.08% (inactive) |
| CC(=O)CC(C)C | -3.32% (inactive) |
| CC(N)CN (stereo not given) | -4.82% (inactive) |
| CNC(=O)N(c1ccccc1)c1ccccc1 | 10.1% (inactive) |
| COc1cccc(N)c1 | -9.05% (inactive) |
| O=[N+]([O-])c1ccc(Cl)cc1Cl | 17.6% (inactive) |
| COc1ccc(N=[N+]([O-])c2ccc(OC)cc2)cc1 | 11.6% (inactive) |
| COCCOC(=O)c1ccccc1C(=O)OCCOC | 7.4% (inactive) |
| O=Cc1c(Cl)cccc1Cl | -16.1% (inactive) |
| O=C(O)c1c(Cl)cccc1Cl | 3.89% (inactive) |
| CC(C)Nc1ccccc1 | -21.8% (inactive) |
| Clc1ccc(Cl)c(Cl)c1Cl | 26.9% (inactive) |
| C=CCOC(=O)CCCCCCCC | -0.411% (inactive) |
| ClCCl | 0.0464% (inactive) |
| Cc1ccc(C)o1 | -3.98% (inactive) |
| CCC(=O)/C=C/C1C(C)=CCCC1(C)C (stereo not given) | -4.67% (inactive) |
